# Rab9 prom act = activators of Rab9 promoter | Huh7 Rab9 promoter-luciferase reporter, luminescence, 24 h | 320,000 compounds, 2.8% hits | Potency, µM (series often up to 9.22 µM), for the others: top-dose activation, negative = inhibition, hits mostly activators; also: % of control where 0% means no effect; nearly all actives have a fitted effect of over 60% in size
#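 Cell-based reporter: Huh7 stable for Rab9 promoter-driven luciferase, plated in reduced-serum medium with 10% FBS at 1500 cells/well, compound-treated 24 h at 37 °C, luminescence read after 10 min reagent.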
# KinaseGlo FLuc = Kinase-Glo luciferase inhibition (counter-screen). Kinase-Glo luciferase, ATP luminescence, 8 min. Potency, µM (top dose mostly 38.3 µM), for the others: at the highest dose activity change, negative = inhibition, actives largely listed as inhibitors. 200,000 compounds, 0.28% hits. AID 1379; also: % is scaled to controls: 0 for no effect and ±100 for the full control effect; nearly all actives have a fitted effect of over 60% in size
#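 Kinase-Glo luciferase light output from ATP and luciferin was measured with 10 uM ATP, within the enzyme's linear range. Buffer: 50 mM imidazole pH 7.2, 50 mM KCl, 7 mM MgCl2, 0.01% Tween 20, 0.05% BSA; luminescence read after 8 min at ambient temperature.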
# SMN2 splice up = enhancers of SMN2 splice variant expression. 210,000 compounds, 2.8% hits. HEK293 SMN2-luciferase splicing reporter, luminescence, 30-36 h. Potency, µM (top dose mostly 46.1 µM), for the others: at the highest dose activity change, positive = activation, most hits filed as activators. AID 1458; also: % of control where 0% means no effect; nearly all actives have a fitted effect of over 55% in size
#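 qHTS luciferase splicing reporter: luminescence rises when SMN2 exon 7 is included in transfected HEK293 cells. Compound exposure lasted 30-36 h at 37C, with 4.5 mM final sodium butyrate as control, followed by a ONE-Glo read.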
# FLuc modulator = inhibits or activates purified firefly luciferase, miR-21 counter-screen | P08659 | purified FLuc, Km substrates, luminescence inhibition | Potency, µM (titrated, usually from 57.5 µM), for inactives: at the highest dose activity change, negative = inhibition, hits mostly inhibitors | 360,000 compounds, 6.9% hits | AID 588342;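 also: plate controls were vehicle for no effect and reference inhibitor for full effect; nearly all actives have a fitted effect of over 55% in size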
# Target sequence (P08659 whole entry, looked up): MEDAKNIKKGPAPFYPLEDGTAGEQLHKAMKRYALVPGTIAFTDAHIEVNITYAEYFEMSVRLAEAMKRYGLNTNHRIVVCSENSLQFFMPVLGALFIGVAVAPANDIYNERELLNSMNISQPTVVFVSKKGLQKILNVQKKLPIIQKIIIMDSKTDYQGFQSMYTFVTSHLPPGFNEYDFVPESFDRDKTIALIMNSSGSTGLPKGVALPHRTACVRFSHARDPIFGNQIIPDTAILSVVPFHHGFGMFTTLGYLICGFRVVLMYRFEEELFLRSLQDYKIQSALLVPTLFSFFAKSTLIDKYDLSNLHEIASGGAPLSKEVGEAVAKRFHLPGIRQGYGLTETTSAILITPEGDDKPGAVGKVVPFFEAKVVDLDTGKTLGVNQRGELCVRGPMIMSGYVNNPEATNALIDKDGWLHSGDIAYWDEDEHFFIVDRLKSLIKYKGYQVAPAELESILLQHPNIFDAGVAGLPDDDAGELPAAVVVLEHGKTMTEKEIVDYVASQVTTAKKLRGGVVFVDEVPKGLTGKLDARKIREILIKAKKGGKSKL
#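 Purified P. pyralis luciferase, 10 nM final, with Km-level 10 uM D-luciferin and 10 uM ATP in 50 mM Tris acetate pH 7.5, 10 mM Mg acetate, 0.01% Tween-20, 0.05% BSA; 6-point qHTS titration about 60 µM downward; luminescence read.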
# NPC1 promoter act = activates the NPC1 promoter. 320,000 compounds, 2.4% hits. Potency, µM (top dose mostly 9.22 µM), for the others: at the top dose activation, actives largely listed as activators. Huh7 NPC1 promoter luciferase reporter, 24 h; also: % of control where 0% means no effect; nearly all actives have a fitted effect of over 60% in size
#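 Huh7 cells stably carrying NPC1 promoter–luciferase, plated in Opti-MEM with 10% FBS for 2 h, were exposed to compound in DMSO for 24 h at 37 °C; luciferase reagent was added for 10 min and luminescence read.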
# ELG1 genotoxic = inducers of genotoxicity in HEK293T ELG1-luciferase cells. 330,000 compounds, 1.3% hits. HEK293T ELG1-luciferase reporter, luminescence, 16 h. Potency, µM (highest dose often 46 µM), inactives show at the top dose activity change, positive = activation, usual class: activators; also: % of control where 0% means no effect; nearly all actives have a fitted effect of over 60% in size
#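 ELG1-luciferase HEK293T cells, 2,000/well; compound pinned in; 16 hr, 37 °C, 5% CO2; ONE-Glo, 30 min RT; luminescence on CCD imager.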
# Active calls of the source: *; ? = inconclusive; / = not tested or not shown; [ ] = another dose, or the depositor's remark. In the library only some 7.5% were active in any assay of this set; here they are far more common. Calls follow the shape of the dose curve; as a rule, active = well fitted curve in the direction sought with a large enough effect; inconclusive = small, poorly fitted or top-dose-only effect, or another doubt; inactive = no such curve, though single readings can be large; an effect the other way counts as inactive or inconclusive. Potency is read from the fitted curve at half-maximal effect.
SMILES,Rab9 prom act,KinaseGlo FLuc,SMN2 splice up,FLuc modulator,NPC1 promoter act,ELG1 genotoxic
O=C(NCc1ccccc1)c1noc2c1CCCC2,21%,0%,/,-18%,20%,?
CNC(=O)/C(C#N)=C/c1ccc(-c2ccc(OC)cc2[N+](=O)[O-])o1,?,2%,16µM*,?,29%,13%
CCOc1ccc(CN2C(=O)c3ccccc3Sc3ccc(C(=O)NCc4ccc(C)cc4)cc32)cc1,/,/,-19%,5%,/,/
Cc1cccc(/C=C(\C#N)c2nc3ccccc3c(=O)[nH]2)c1,/,/,-1%,1%,/,/
CCOC(=O)C1CCN(C(=O)CC(C)c2ccccc2)CC1 (stereo not drawn),/,2%,0%,7%,/,/
COc1cccc(NC(=O)CSCc2cc(=O)c3ccc(C)c(C)c3[nH]2)c1,/,/,/,0%,/,/
CCNC(=O)CC1C(=O)N(c2ccccc2)C(=O)N1Cc1ccc(F)cc1 (stereo not drawn),/,/,-1%,-2%,/,/
O=C(CSc1nccn1Cc1ccccc1)Nc1nc2ccccc2s1,/,/,/,17µM*,/,/
Cc1ccc(Cn2nc(C)c(NC(=O)c3noc4c3CCCCC4)c2C)cc1,1%,-3%,-33%,2%,-1%,-8%
CCC(=O)N1CCc2cc(Br)cc(S(=O)(=O)N3CCCC(C(=O)Nc4cccc(Cl)c4C)C3)c21 (stereo not drawn),/,/,8%,4%,/,/
O=C(Nc1ccncc1)c1ccc(Cl)cc1,2%,/,/,?,-3%,-7%
COc1ccc2c(=O)c(C(=O)NCCc3ccccc3)c[nH]c2c1,?,/,/,17µM*,?,11%
O=C(O)c1ccc(C(=O)Nc2ccc(F)cc2)cc1,-1%,/,/,-16%,-2%,-1%
O=C(c1ccc2c3n(nc2c1)-c1ccc(Cl)cc1CO3)N1CCOCC1,?,/,/,9.5µM*,2µM*,18µM*
O=c1ccc2cc(S(=O)(=O)N3CCOCC3)ccc2o1,2%,1%,7.9µM*,9%,-4%,0%
CCOC(=O)c1c(-c2ccc(C)cc2)csc1NC(=O)c1cc(=O)c2cc(C)c(C)cc2o1,/,/,0%,0%,/,/
CCOC(=O)/C(N=Nc1ccc2c(c1)OCO2)=C(\C)O,2.5µM*,-10%,11µM*,13µM*,4µM*,?
O=C(Cc1cccs1)Nc1nc2ccccc2s1,3.2µM*,-8%,17%,15µM*,?,8%
O=C(c1ccc(F)cc1)c1cnc(Nc2ccccc2)s1,1.3µM*,-3%,/,0.6µM*,2µM*,?
COc1ccc2c(c1)C(=O)[C@H](OC(=O)NS(=O)(=O)c1ccc(F)cc1)[C@@H](c1ccc(OC)c(Br)c1)O2,/,1%,7%,/,/,/
CCC/C=C(\CCC)C(NC(=O)Oc1ccc(F)cc1)c1ccc(C(=O)OC)cc1 (stereo not drawn),/,0%,-7%,/,/,/
O=C(/C=C/Nc1ccccc1)c1ccccc1,1µM*,7.1µM*,11µM*,0.34µM*,0.56µM*,?
O=C(O)CN1C(=O)/C(=C/c2cccc(Cl)c2)Oc2ccccc21,3%,/,/,13µM*,-5%,-1%
COC(=O)c1ccc(COc2ccc(C)cc2[N+](=O)[O-])o1,?,/,/,19µM*,?,-7%
COc1ccc2c(c1)c(/C=N/Nc1ccc(C(=O)O)cc1)c(C)n2C,23%,/,/,4.8µM*,?,?
SMILES,Rab9 prom act,KinaseGlo FLuc,SMN2 splice up,FLuc modulator,NPC1 promoter act,ELG1 genotoxic
O=C(COC(=O)Cn1cnc2ccccc21)Nc1cc2c(cc1Cl)C(=O)c1ccccc1C2=O,2.8µM*,-5%,18µM*,?,3.2µM*,?
Cc1ccc(N2CCN(C(=O)c3cn(C)c4ccc(S(=O)(=O)N(C)C5CCCCC5)cc4c3=O)CC2C)cc1 (stereo not drawn),/,/,-2%,3%,/,/
COc1ccc(CCNC(=O)CCCn2nc(C)c3sc4ccccc4c3c2=O)cc1OC,/,/,/,13µM*,/,/
C[C@H](CO)N1C[C@H](C)[C@@H](CN(C)S(=O)(=O)c2cccs2)Oc2c(NC(=O)CCC(F)(F)F)cccc2C1=O,/,/,/,/,/,-1%
COc1ccccc1OCC(=O)Nc1ccc(-c2nnc(-c3ccco3)o2)cc1,21%,-4%,5.6µM*,1%,10%,4%
O=C(/C=C/c1ccccc1Cl)NCc1ccco1,-22%,-5%,24%,24µM*,?,9%
Cc1cccc(C(=O)CC(=O)c2cc(Cl)ccc2O)c1,-2%,16%,-98%,-12%,-2%,-7%
CC(C)c1ccc(C(=O)NNC(=O)C2C3CCC(C3)C2C(=O)O)cc1 (stereo not drawn),1.3µM*,/,/,7.6µM*,0.5µM*,4.6µM*
CC1=CC(=C2N=C(c3ccccc3)OC2=O)C=C(C)O1,?,-3%,12%,?,?,7%
COc1ccc(C(=O)/C=C/Nc2ccc(S(=O)(=O)Nc3ncccn3)cc2)cc1,3%,3%,17%,?,6%,6%
Cc1ccc2c(CC(=O)N3CCN(c4cccc(Cl)c4)CC3)coc2c1C,/,/,-10%,-8%,/,/
COc1cc(C(=O)Nc2ccc(Cl)c(C(F)(F)F)c2)cc(OC)c1OC,9%,-2%,-8%[1.84 µM],21µM*,0%,2%
CC(=O)c1cnc(Nc2cccc(C)c2)s1,2.5µM*,-1%,18µM*,?,?,11%
COC(=O)Cc1ccc(NC(=S)NCCO)cc1,-4%,/,/,-1%,-2%,-5%
COc1ccccc1/C=C/C(C)=O,-2%,0%,-3%,1%,-2%,-3%
CCCOc1ccc(N2C(=O)CC(SCC(N)C(=O)OCC)C2=O)cc1 (stereo not drawn),0%,/,/,4%,-3%,-1%
CCOc1ccc(NC(=O)CSc2nccn2-c2cccc(C)c2C)cc1,/,/,/,-3%,/,/
CCOC(=O)CSc1nc2ccccc2c(=O)n1C,-6%,-2%,?,0%,-3%,0%
CCOc1ccc(-c2cc(NC(=O)Nc3ccc(Cl)cc3)c(C(=O)OC)s2)cc1,/,/,-1%,-20%,/,/
COc1ccc2nc(NC(=O)CN(C)S(=O)(=O)c3cccs3)sc2c1,18%,5%,3%,17µM*,18%,-4%
CCOC(=O)c1cccc(NC(=O)c2cnccn2)c1,?,-2%,?,-16%,2.8µM*,?
Cc1c2c(nc3ccccc13)CCC(C(C)(C)C)C2 (stereo not drawn),19%,-1%,?,12µM*,23%,15%
COc1ccc(C(=O)Nc2nc(CC(=O)NCCc3cccc(OC)c3)cs2)cc1,1%,/,/,13µM*,14%,-5%
CC(C)(C)C(=O)N1CCc2cc(-c3csc(N)n3)ccc21,0.089µM*,-7%,?,0.24µM*,0.35µM*,?
O=C(O)COc1ccc(/C=C/c2nc(-c3ccccc3O)n[nH]2)cc1,-2%,/,/,11µM*,-5%,-6%
CCC(Sc1nc2cc(OC)c(OC)cc2c(=O)n1CCc1ccc(Cl)cc1)C(=O)NCCOC (stereo not drawn),/,/,/,2%,/,/

# Screens: PubChem BioAssay, National Center for Advancing Translational Sciences (NCATS)
